Experimental data taken from PubChem BioAssay AID1159580 (chemical genetic matrix, 2015).
Screen size: about 5,500 compounds; about 2,000 (36%) were called active. About 18% were inconclusive and are not listed. Cut-off read from the data, not from the text of the source: active = normalized growth mostly below about 0.91 (no sharp cut-off); inconclusive = no clear call, values can overlap the other calls; inactive = mostly above about 0.92. The list shows a part of the results.

Assay: chemical genetic growth profiling, strain panel (AID 1159580);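 note: tested at 20 µM; growth read once vehicle control cultures reached saturation at 30 °C; 1 = growth at the plate median or of vehicle wells; lower values mean less growth of the strain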
Details: growth OD
[1] = S. cerevisiae deletion strains, locus YAL013W, strain DEP1, active compounds read low
[2] = S. cerevisiae deletion strains, locus YBR229C, strain ROT2, active compounds read low
[3] = S. cerevisiae deletion strains, locus YDL101C, strain DUN1, active compounds read low
[4] = S. cerevisiae deletion strains, locus YDR150W, strain NUM1, active compounds read low
[5] = S. cerevisiae deletion strains, locus YEL061C, strain CIN8, active compounds read low
[6] = S. cerevisiae deletion strains, locus YGR078C, strain PAC10, active compounds read low
[7] = S. cerevisiae deletion strains, locus YHR030C, strain SLT2, active compounds read low
[8] = S. cerevisiae deletion strains, locus YHR087W, strain rtc3, active compounds read low
[9] = S. cerevisiae deletion strains, locus YJL187C, strain SWE1, active compounds read low
[10] = S. cerevisiae deletion strains, locus YJR043C, strain POL32, active compounds read low
[11] = S. cerevisiae deletion strains, locus YJR075W, strain HOC1, active compounds read low
[12] = S. cerevisiae deletion strains, locus YKL190W, strain CNB1, active compounds read low
[13] = S. cerevisiae deletion strains, locus YLR039C, strain RIC1, active compounds read low
[14] = S. cerevisiae deletion strains, locus YLR058C, strain SHM2 (second series), active compounds read low
[15] = S. cerevisiae deletion strains, locus YLR085C, strain ARP6, active compounds read low
[16] = S. cerevisiae deletion strains, locus YLR262C, strain YPT6, active compounds read low
[17] = S. cerevisiae deletion strains, locus YML094W, strain GIM5, active compounds read low
[18] = S. cerevisiae deletion strains, locus YMR219W, strain ESC1, active compounds read low
[19] = S. cerevisiae deletion strains, locus YMR263W, strain SAP30, active compounds read low
[20] = S. cerevisiae deletion strains, locus YMR307W, strain GAS1, active compounds read low
[21] = S. cerevisiae deletion strains, locus YNL153C, strain GIM3, active compounds read low
[22] = S. cerevisiae deletion strains, locus YNL298W, strain CLA4 (second series), active compounds read low
[23] = S. cerevisiae deletion strains, locus YNL322C, strain KRE1, active compounds read low
[24] = S. cerevisiae deletion strains, locus YNR030W, strain Alg12, active compounds read low
[25] = S. cerevisiae deletion strains, locus YPL055C, strain LGE1, active compounds read low
[26] = S. cerevisiae deletion strains, locus YPL241C, strain CIN2, active compounds read low
[27] = S. cerevisiae deletion strains, locus YPR135W, strain CTF4, active compounds read low
[28] = S. cerevisiae strains, strain wild type, active compounds read low
[29] = S. cerevisiae deletion strains, locus YAL040C, strain CLN3, active compounds read low
[30] = S. cerevisiae deletion strains, locus YDR363W, strain ESC2, active compounds read low
[31] = S. cerevisiae deletion strains, locus YER002W, strain NOP16, active compounds read low
[32] = S. cerevisiae deletion strains, locus YNL175C, strain NOP13, active compounds read low
[33] = S. cerevisiae deletion strains, locus YNL197C, strain WHI3, active compounds read low
[34] = S. cerevisiae deletion strains, locus YNL224C, strain SQS1, active compounds read low
[35] = S. cerevisiae deletion strains, locus YOR083W, strain WHI5 (second series), active compounds read low
[36] = S. cerevisiae deletion strains, locus YNL128W, strain TEP1, active compounds read low
[37] = S. cerevisiae deletion strains, locus YOL006C, strain TOP1, active compounds read low

Measured: normalized growth

CN(C(=O)Nc1ccccc1)n1cnc2ccccc2c1=O
inactive: [1] 0.999 | [2] 1.03 | [3] 1 | S. cerevisiae deletion strains, locus YDL134C, strain PPH21, active compounds read low 1.03 | [4] 0.917 | [5] 1.02 | [6] 1.01 | [7] 1.01 | [8] 0.994 | [9] 1.01 | [10] 0.998 | [11] 1.04 | [12] 1.01 | [13] 1 | [14] 1.02 | [15] 1.04 | [16] 1.01 | [17] 1.03 | [18] 1.01 | [19] 0.994 | [20] 0.98 | [21] 1.01 | [22] 1 | [23] 1.01 | [24] 1.01 | [25] 1.05 | [26] 1.02 | [27] 1 | [28] 1.01

CCCCCCC(C)(C)c1ccc([C@@H]2C[C@H](O)CC[C@H]2CCCO)c(O)c1
active: [21] 0.716
inactive: [1] 1.01 | [29] 0.993 | [4] 0.986 | [30] 1.02 | [31] 0.977 | [20] 1.01 | [32] 0.915 | [33] 0.944 | [34] 0.922 | [23] 1.01 | [35] 0.897 | [25] 0.998

CCCCCN(CCCCC)C(=O)C(CCC(=O)O)NC(=O)c1ccc(Cl)c(Cl)c1 (configuration not stated)
inactive: [1] 1.01 | [29] 1 | S. cerevisiae deletion strains, locus YCL061C, strain MRC1 (second series), active compounds read low 1 | [4] 0.993 | [30] 1.03 | [31] 0.991 | [7] 0.993 | S. cerevisiae deletion strains, locus YHR079C, strain IRE1, active compounds read low 0.986 | S. cerevisiae deletion strains, locus YJL095W, strain BCK1, active compounds read low 1.01 | S. cerevisiae deletion strains, locus YJR066W, strain TOR1, active compounds read low 0.97 | [11] 1.02 | S. cerevisiae deletion strains, locus YLR113W, strain HOG1, active compounds read low 0.952 | [20] 0.992 | [36] 0.963 | [32] 0.995 | S. cerevisiae deletion strains, locus YNL183C, strain NPR1, active compounds read low 0.949 | [33] 0.986 | [34] 0.985 | [35] 0.95 | S. cerevisiae deletion strains, locus YOR231W, strain MKK1, active compounds read low 0.983 | [25] 0.983 | S. cerevisiae deletion strains, locus YPL256C, strain CLN2, active compounds read low 0.987

COC(=O)c1cc([N+](=O)[O-])ccc1N1CCOCC1
inactive: [1] 1.01 | [2] 1 | [3] 1.01 | [4] 0.98 | [5] 1.01 | [6] 1.01 | [7] 1.09 | [8] 1.02 | [9] 1 | [10] 0.991 | [11] 0.988 | [12] 1.01 | [13] 1.02 | [14] 1 | [15] 1.06 | [16] 1.01 | [17] 1.03 | [18] 1 | [19] 1 | [20] 1.06 | [21] 0.995 | [22] 1.05 | [23] 0.993 | [24] 1.03 | [37] 1.06 | [25] 1.02 | [26] 1.06 | [27] 1.04 | [28] 1.01

COc1cc([N+](=O)[O-])ccc1N1CCCC1
inactive: [2] 0.941 | [4] 0.898 | [5] 0.912 | [8] 0.979 | [10] 0.951 | [11] 0.933 | [19] 0.928 | [36] 0.931 | [25] 0.946
active: [1] 0.898 | [3] 0.882 | [6] 0.882 | [7] 0.302 | [9] 0.902 | [13] 0.554 | [14] 0.929 | [15] 0.605 | [16] 0.661 | [17] 0.865 | [18] 0.934 | [20] 0.445 | [21] 0.913 | [22] 0.775 | [23] 0.916 | [24] 0.862 | [37] 0.522 | [26] 0.858 | [27] 0.512 | [28] 0.867
